About 960 (1.5%) of roughly 66,000 compounds showed an effect of 50% or more. For the sample, strong results were picked, then their nearest neighbours and some compounds at random.
Test system: Trypanosoma brucei
Assay: Trypanosoma brucei 72 hour study
Format: functional, organism-based
Parameters: scale not given: in the data most compounds retested in dose-response had high values

SMILES | Percent Effect (30 µM, 30.03 µM) [%] | Percent Effect (30.3 µM, […]) [%]
CCN1C[C@@H]2[C@@H](OC)CCN(C(=O)Cc3ccsc3)[C@@H]2C1.O=C(O)C(F)(F)F | – | -11
COc1cc(OC)c(C2SCC(=O)Nc3n[nH]cc32)cc1OC (stereo not drawn) | 60.77 | –
CC(C)N(C)Cc1cncc2c1CCN(CC(=O)N(C)C)C2.Cl.Cl.Cl | – | 7.599
Cc1cc(N2CCC(NC(C)Cc3ccsc3)CC2)nc(N)n1 (stereo not drawn) | 101 | –
Cc1ccc2c(c1)C(NC(C)C)CC21CCNCC1.Cl (stereo not drawn) | – | -30.38
O=C(O)C(F)(F)F.O=S(=O)(C1CC1)N1CCOC2(CCCN(Cc3ccccn3)C2)C1 (stereo not drawn) | – | -44.45
COCCN1CCC12CCN(C(=O)c1ccc(C)nc1)C2.O=C(O)C(F)(F)F (stereo not drawn) | – | 8.313
Cl.Cl.NCC1[C@H]2CN(CCc3ccccc3)C[C@@H]12 (stereo partly drawn) | – | 0.5802
Cc1cccc(CN2C[C@@H]3COC[C@H](NS(C)(=O)=O)[C@@H]3C2)n1.O=C(O)C(F)(F)F.O=C(O)C(F)(F)F | – | -15.48
Cc1cc(CC(C)NC2CCN(CC(C)C)CC2)[nH]n1 (stereo not drawn) | 11.44 | –
Cc1cc(N2CCC(NC(C)Cc3ccsc3)CC2)nc(C)n1 (stereo not drawn) | 18.53 | –
Cc1ccc2c(c1)C1(CCNCC1)CC2NC1CC1.Cl.Cl (stereo not drawn) | – | 15.24
O=C(O)C(F)(F)F.O=C(O)C(F)(F)F.c1cnc(N2CC[C@@H]3CN(Cc4ccncc4)CCO[C@@H]3C2)nc1 | – | -15.11
O=C(O)C(F)(F)F.O=C(O)C(F)(F)F.c1ccc(N2CC[C@@H]3CN(Cc4ccncc4)CCO[C@@H]3C2)cc1 | – | 99.05
O=C(NC[C@]12COC[C@H]1CN(Cc1cccnc1)C2)c1ccsc1.O=C(O)C(F)(F)F.O=C(O)C(F)(F)F | 39.91 | –
COc1ccccc1C1SCC(=O)Nc2n[nH]cc21 (stereo not drawn) | 40.76 | –
Cc1ccc2c(c1)C(NC1CC1)CC21CCNCC1.Cl (stereo not drawn) | – | 51.53
CCO[C@@H]1CC[C@H]2[C@H]1OCCN2CC1CCC1.O=C(O)C(F)(F)F | -19.35 | –
Cn1ncc2c(NC3CN4CCC3CC4)nc(-c3ccncc3)nc21 (stereo not drawn) | – | 99.69
COc1ccc(C2SCC(=O)Nc3n[nH]cc32)c(OC)c1OC (stereo not drawn) | -21.04 | –
CN1CC[C@H]2OCC[C@@]2(C(=O)NCCc2ccccn2)C1.O=C(O)C(F)(F)F.O=C(O)C(F)(F)F | – | -17.73
Cc1cccc(-c2ncc(CNC(C)Cc3ccncc3)cn2)c1 (stereo not drawn) | – | -157.2
Cc1cccc(-c2ncc(CNC(C)Cc3ncccc3C)cn2)c1 (stereo not drawn) | – | -134.7
O=C(O)C(F)(F)F.c1cnc(N2C[C@H]3CCN(Cc4ccncc4)C[C@H]3C2)nc1 | – | -2.942
CN(C)CCOCc1cncc2c1CCN(C1CCOC1)C2.O=C(O)C(F)(F)F.O=C(O)C(F)(F)F.O=C(O)C(F)(F)F (stereo not drawn) | – | -50.42
Cn1nc(CN2CCCCC(N)C2)c2c(Cl)cccc21 (stereo not drawn) | – | 88.2
COc1cc(C2SCC(=O)Nc3[nH]ncc32)c(OC)c2c1OCO2 (stereo not drawn) | – | 5.203

SMILES | Percent Effect (30 µM, 30.03 µM) [%] | Percent Effect (30.3 µM, […]) [%]
Cn1ccc2c(C(=O)NC3CN4CCC3CC4)cccc21 (stereo not drawn) | -26.79 | –
Cc1noc(C)c1CN1CC[C@H]2OCC[C@@]2(C(=O)N2CCCC2)C1.O=C(O)C(F)(F)F | -22.78 | –
Fc1ccccc1CN1CCCC2(CCN(c3ncccn3)C2)C1 (stereo not drawn) | – | 102.7
COc1cc(C2SCC(=O)Nc3n[nH]cc32)cc(OC)c1O (stereo not drawn) | 53.45 | –
O=C(O)C(F)(F)F.O=C(O)C(F)(F)F.O=C(O)C(F)(F)F.c1cc(COC[C@]23COC[C@H]2CN(Cc2ccncc2)C3)ccn1 | -36.39 | –
COc1ccc(OC)c(C2SCC(=O)Nc3n[nH]cc32)c1 (stereo not drawn) | 38.65 | –
CC(C)CN1CCC2(C1)CN(c1ncccn1)C2.O=C(O)C(F)(F)F | -1.682 | –
CN(C)Cc1cncc2c1CCN(C1CCOCC1)C2.Cl.Cl.Cl | – | -35.22
CC(Cc1cccc(F)c1)NCc1cnc(N2CCN(C)CC2)nc1 (stereo not drawn) | 94.94 | –
c1cnc(N2CCCC3(CCN(Cc4cccs4)C3)C2)nc1 (stereo not drawn) | – | -58.76
Cc1cccc(CN2CCC[C@@H]3CN(C(=O)c4ccco4)C[C@@H]32)n1.O=C(O)C(F)(F)F | -18.06 | –
CC(C)n1ccc2ccc(C(=O)NC3CN4CCC3CC4)cc21 (stereo not drawn) | -12.75 | –
O=C(O)C(F)(F)F.O=C(O)C(F)(F)F.c1cc(COC[C@]23COC[C@H]2CN(Cc2ccsc2)C3)ccn1 | 16.71 | –
COc1cc(C2SCC(=O)Nc3ccsc32)cc(OC)c1O (stereo not drawn) | 23.79 | –
CCCN1C(=O)CC2(CCCNC2)C1=O.Cl (stereo not drawn) | – | -8.6
O=C(Cc1ccccc1)N1CCC2(CCN2Cc2ccc(F)cc2)C1.O=C(O)C(F)(F)F (stereo not drawn) | – | 10.12
COc1cc(C2SCC(=O)Nc3[nH]ncc32)cc2c1OCO2 (stereo not drawn) | – | 86.32
CCc1ccc(CN2CC[C@@H]3NC(=O)CC[C@@H]32)o1.O=C(O)C(F)(F)F | – | -13.17
O=C(O)C(F)(F)F.O=C(O)C(F)(F)F.O=C(O)C(F)(F)F.c1cncc(CN2CCN3C[C@H](Oc4cncnc4)C[C@H]3C2)c1 | – | -85.06
c1cnc(N2CCCC3(CCN(Cc4ccsc4)C3)C2)nc1 (stereo not drawn) | 44.57 | –
CN(C)CCN1CCN(Cc2cccs2)Cc2cccnc21.O=C(O)C(F)(F)F.O=C(O)C(F)(F)F.O=C(O)C(F)(F)F | – | -59.56
O=C(O)C(F)(F)F.O=C(O)C(F)(F)F.c1cc(COC[C@]23COC[C@H]2CN(CC2CCC2)C3)ccn1 | 51.43 | –
COCc1cncc2c1CCN(Cc1cccs1)C2.O=C(O)C(F)(F)F.O=C(O)C(F)(F)F | – | -85.33
COc1c(C2SCC(=O)Nc3[nH]ncc32)cc2c(c1OC)OCO2 (stereo not drawn) | – | 46.19
Cc1nc(CN2CCO[C@@H]3CC(COc4ccccn4)C[C@H]32)cs1.O=C(O)C(F)(F)F.O=C(O)C(F)(F)F (stereo partly drawn) | – | -42.66
O=C(C1CCOCC1)N1C[C@H]2CNC[C@H]2C1 | – | 14.48

Reference: ChEMBL document CHEMBL3988442, “University of Dundee, Small-Polar-MMV Screening Library” (2021)
